{"source": "paper PMC12864922", "about": "“TDP-43 directly inhibits mRNA accumulation in neurites through modulation of mRNA stability”", "binders": {"B1": {"name": "ENSMUSG00000029636.187|Wasf3 (ssRNA)", "RNA": "GGGAGUUCUACAGUCCGACGAUCGCUUCGAUAUCCGCAUGCUAAAUUUUAAAAAGUACCUCACAAGAUAAACUUGAUUCAGCCAGUUGCCCGGGCAGAGACCUGACUUCCCCUCUCCUGCCCUGAUCCUUUUUACCAAAUGGCGAUUCCAUAGUCCUGGCUGAGGCAGGGGCUCAAAGUCCAGUGUCUGCUUUGCAAUUCUGGAAGGACAGCUGCUUAUUUAAAUAAGUCUGUGAUAUCCGCAGGCUUGGGUUACAGGGAGGACCUUGCAGAGGGACCAGGACACUGCCUUCCCUUAGGUGCACUCUUGCGGUCGCACUAGUGUGGAAUUCUCGGGUGUCAAGG"}, "B2": {"name": "ENSMUSG00000043670.284|Diras1 (ssRNA)", "RNA": "GGGAGUUCUACAGUCCGACGAUCGCUUCGAUAUCCGCAUGCUAGAGGGAGAGUGGGAGGUAGAAUGAGAGAGAGUGUGUAUUGGAAGGGAGAGAGAGAGUGUGAGAGAGUGUGAGAGAGAGACAGAGACAGAGAUAAAGGAGAUAAAGAGAGACAAAGACAUGGUCACAAAGAGACAGAGAAGCAGAAAGAAGGCUGAAGCCAGAUGACCAAGUAGGCCGGACCCCACUGUGUUCCCUUCUGUGUGCCAGGCACAGGGAGAGCCACAGCCUGAAGCCUGAGUCUGAGCAUAGCUGAGCCCUGACUCUUGCGGUCGCACUAGUGUGGAAUUCUCGGGUGUCAAGG"}, "B3": {"name": "ENSMUSG00000043670.285|Diras1 (ssRNA)", "RNA": "GGGAGUUCUACAGUCCGACGAUCGCUUCGAUAUCCGCAUGCUAGAGUGGGAGGUAGAAUGAGAGAGAGUGUGUAUUGGAAGGGAGAGAGAGAGUGUGAGAGAGUGUGAGAGAGAGACAGAGACAGAGAUAAAGGAGAUAAAGAGAGACAAAGACAUGGUCACAAAGAGACAGAGAAGCAGAAAGAAGGCUGAAGCCAGAUGACCAAGUAGGCCGGACCCCACUGUGUUCCCUUCUGUGUGCCAGGCACAGGGAGAGCCACAGCCUGAAGCCUGAGUCUGAGCAUAGCUGAGCCCUGACCUCUACUCUUGCGGUCGCACUAGUGUGGAAUUCUCGGGUGUCAAGG"}, "B4": {"name": "ENSMUSG00000058297.290|Spock2 (ssRNA)", "RNA": "GGGAGUUCUACAGUCCGACGAUCGCUUCGAUAUCCGCAUGCUAAGAGAGAGAGAGAGAGAGAAAGAGAGAGAGAAUGAGAGAGAAUGAGAGAGAGAAUACCCGAGGGCCACCCUGAUGCCCAGGAAGAGUGAGGGCAGCCCCCUGUGUGGUGGAAGAGGCUGGGCAGCUAGCUACUGGGGACCUUGUGCUGAGGCUUCCAGGACAAAGCCCCAGUCUGGCUCUCCCCCAGCCUCUCAGGGGCACUGGCUGGUCACAUCCACUGAGUAUUGAUCGGUUGGACUUUAGGGAAGAGCCUCCUCCUUCUCUUGCGGUCGCACUAGUGUGGAAUUCUCGGGUGUCAAGG"}, "B5": {"name": "ENSMUSG00000058297.292|Spock2 (ssRNA)", "RNA": "GGGAGUUCUACAGUCCGACGAUCGCUUCGAUAUCCGCAUGCUAAGAGAGAAAGAGAGAGAGAAUGAGAGAGAAUGAGAGAGAGAAUACCCGAGGGCCACCCUGAUGCCCAGGAAGAGUGAGGGCAGCCCCCUGUGUGGUGGAAGAGGCUGGGCAGCUAGCUACUGGGGACCUUGUGCUGAGGCUUCCAGGACAAAGCCCCAGUCUGGCUCUCCCCCAGCCUCUCAGGGGCACUGGCUGGUCACAUCCACUGAGUAUUGAUCGGUUGGACUUUAGGGAAGAGCCUCCUCCUUCCCAUUCCUUUCCUCUUGCGGUCGCACUAGUGUGGAAUUCUCGGGUGUCAAGG"}, "B6": {"name": "ENSMUSG00000058297.287|Spock2 (ssRNA)", "RNA": "GGGAGUUCUACAGUCCGACGAUCGCUUCGAUAUCCGCAUGCUAAGAGAGAGAGAGAGAGAGAGAGAGAGAGAGAGAGAGAAAGAGAGAGAGAAUGAGAGAGAAUGAGAGAGAGAAUACCCGAGGGCCACCCUGAUGCCCAGGAAGAGUGAGGGCAGCCCCCUGUGUGGUGGAAGAGGCUGGGCAGCUAGCUACUGGGGACCUUGUGCUGAGGCUUCCAGGACAAAGCCCCAGUCUGGCUCUCCCCCAGCCUCUCAGGGGCACUGGCUGGUCACAUCCACUGAGUAUUGAUCGGUUGGACUUUACUCUUGCGGUCGCACUAGUGUGGAAUUCUCGGGUGUCAAGG"}, "B7": {"name": "ENSMUSG00000043670.283|Diras1 (ssRNA)", "RNA": "GGGAGUUCUACAGUCCGACGAUCGCUUCGAUAUCCGCAUGCUAGAGAGGGAGGGAGAGUGGGAGGUAGAAUGAGAGAGAGUGUGUAUUGGAAGGGAGAGAGAGAGUGUGAGAGAGUGUGAGAGAGAGACAGAGACAGAGAUAAAGGAGAUAAAGAGAGACAAAGACAUGGUCACAAAGAGACAGAGAAGCAGAAAGAAGGCUGAAGCCAGAUGACCAAGUAGGCCGGACCCCACUGUGUUCCCUUCUGUGUGCCAGGCACAGGGAGAGCCACAGCCUGAAGCCUGAGUCUGAGCAUAGCUGAGCUCUUGCGGUCGCACUAGUGUGGAAUUCUCGGGUGUCAAGG"}, "B8": {"name": "ENSMUSG00000058297.293|Spock2 (ssRNA)", "RNA": "GGGAGUUCUACAGUCCGACGAUCGCUUCGAUAUCCGCAUGCUAAAAGAGAGAGAGAAUGAGAGAGAAUGAGAGAGAGAAUACCCGAGGGCCACCCUGAUGCCCAGGAAGAGUGAGGGCAGCCCCCUGUGUGGUGGAAGAGGCUGGGCAGCUAGCUACUGGGGACCUUGUGCUGAGGCUUCCAGGACAAAGCCCCAGUCUGGCUCUCCCCCAGCCUCUCAGGGGCACUGGCUGGUCACAUCCACUGAGUAUUGAUCGGUUGGACUUUAGGGAAGAGCCUCCUCCUUCCCAUUCCUUUCUGCCACCUCUUGCGGUCGCACUAGUGUGGAAUUCUCGGGUGUCAAGG"}, "B9": {"name": "ENSMUSG00000058297.289|Spock2 (ssRNA)", "RNA": "GGGAGUUCUACAGUCCGACGAUCGCUUCGAUAUCCGCAUGCUAAGAGAGAGAGAGAGAGAGAGAGAGAAAGAGAGAGAGAAUGAGAGAGAAUGAGAGAGAGAAUACCCGAGGGCCACCCUGAUGCCCAGGAAGAGUGAGGGCAGCCCCCUGUGUGGUGGAAGAGGCUGGGCAGCUAGCUACUGGGGACCUUGUGCUGAGGCUUCCAGGACAAAGCCCCAGUCUGGCUCUCCCCCAGCCUCUCAGGGGCACUGGCUGGUCACAUCCACUGAGUAUUGAUCGGUUGGACUUUAGGGAAGAGCCUCCUCUUGCGGUCGCACUAGUGUGGAAUUCUCGGGUGUCAAGG"}, "B10": {"name": "ENSMUSG00000032194.294|Kank2 (ssRNA)", "RNA": "GGGAGUUCUACAGUCCGACGAUCGCUUCGAUAUCCGCAUGCUAAUGGAUGAGAAACUGGGUUGGCUGGUGGGUAGAUGUCAUGAUGGAGUCUUUGCACGUGUAUGAAACAGAAAACCAAACUUCAGGACAGACAGCUGCUGGUGUCUCUGGAUGCUCACAGCCUAGGGCACAUUUGAAAGGUCGUGCUCUGAGCUGAGCCCUGAGUUCCAGCCUUGUAGCCAGCAAGGGAGUUUAUUUAAGGUUCUGGAAGCAUCAGCUAUGACCCAAAGCACACGCUCCUCAGAAAAGCCCCUGUUUCUGUCCUCUUGCGGUCGCACUAGUGUGGAAUUCUCGGGUGUCAAGG"}, "B11": {"name": "ENSMUSG00000042529.84|Kcnj12 (ssRNA)", "RNA": "GGGAGUUCUACAGUCCGACGAUCGCUUCGAUAUCCGCAUGCUACCCCACAAAACACAAGAAAACAUUAACAGGUGGUUCAAUUUUUAAAAUUCCUGGUGUGGGGACAGUUGGAAUUCUACUCAGCGCUGCCAGGCAAGCAGCUGGACGGAGAACCCUGAGGGUUCUCAGAGGUCUGUUUUCUCCCUCACGUGGGCCAGGGCCUUAAGCGAGUUGUCAUGCUUAAGGAUGAAUCAGGCUGCUUGUGACCAUGUUAACGAUUCUAAUAAAGUGUCUGGAUGUCUCUUGGGGGUGGGGCCCACUAGCUCUUGCGGUCGCACUAGUGUGGAAUUCUCGGGUGUCAAGG"}, "B12": {"name": "ENSMUSG00000061578.34|Ksr2|40:50;139:145;150:154 (ssRNA)", "RNA": "GGGAGUUCUACAGUCCGACGAUCGCUUCGAUAUCCGCAUGCUACCACUCAACUAGGACCAAACUGGGCCAGAGAGGGUCCCAACACACCACACAAGGAGCCACAGACUGAGCACACCACCUCGGACUGUGGAGACCAAGACACAUGCCCAGUGGGCAGACUCAGACUCACACGCUGGACCACACACACCGCAACACACUACACAUGGACAGGGCCAACUGCUAUCCUUCUGCCUGGACGAGCCAGCUGUGGAGUGUCCCAGCUGUGCUAUCCUGGAACACAGAACCAGGAUGGAACCAGAAACCUCUUGCGGUCGCACUAGUGUGGAAUUCUCGGGUGUCAAGG"}, "B13": {"name": "ENSMUSG00000061578.47|Ksr2|61:67;72:76 (ssRNA)", "RNA": "GGGAGUUCUACAGUCCGACGAUCGCUUCGAUAUCCGCAUGCUACGGACUGUGGAGACCAAGACACAUGCCCAGUGGGCAGACUCAGACUCACACGCUGGACCACACACACCGCAACACACUACACAUGGACAGGGCCAACUGCUAUCCUUCUGCCUGGACGAGCCAGCUGUGGAGUGUCCCAGCUGUGCUAUCCUGGAACACAGAACCAGGAUGGAACCAGAAACAAUACACCUGCUCCGUUGUCAAGGCUUCUAGGCCAAGGUCAGGGUAGGGAGGUGGGGUGGGUUAAACUUGCAAACAUCCUCUUGCGGUCGCACUAGUGUGGAAUUCUCGGGUGUCAAGG"}}, "note": "Over roughly 9,900 sequences, “r (bound/input frequency ratio)” has its median near 0.7; the highest 2% begin near 6.5. The entries come from a sample that favours the highest values as a whole.", "data": [{"target": "TDP-43 (Homo sapiens, UniProt Q13148 1-414)", "sequence (Q13148 whole entry)": "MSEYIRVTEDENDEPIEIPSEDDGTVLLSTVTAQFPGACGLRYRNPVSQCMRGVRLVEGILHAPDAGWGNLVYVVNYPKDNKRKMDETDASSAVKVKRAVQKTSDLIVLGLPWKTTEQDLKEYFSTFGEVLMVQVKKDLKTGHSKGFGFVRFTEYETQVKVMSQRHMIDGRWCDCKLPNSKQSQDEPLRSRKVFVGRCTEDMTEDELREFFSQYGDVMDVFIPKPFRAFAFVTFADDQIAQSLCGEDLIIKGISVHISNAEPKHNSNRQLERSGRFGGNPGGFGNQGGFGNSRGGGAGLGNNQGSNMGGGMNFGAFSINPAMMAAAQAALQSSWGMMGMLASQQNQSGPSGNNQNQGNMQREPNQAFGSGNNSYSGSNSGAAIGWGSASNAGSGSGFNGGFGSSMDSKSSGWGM", "assay": "RNA Bind-n-Seq with designed 260-mer pool; 25 mM Tris-HCl, 150 mM KCl, 3 mM MgCl2, BSA (printed 500 mg/mL), 20 units/mL SUPERase IN; pH not stated; 500 nM RNA pool, 1 h, 4 C; TDP-43 5, 50, 500 nM; high values mean tight binding", "settings": "protein: recombinant; tags: SBP (GST cleaved off with PreScission; pGEX-GST-SBP)", "how_it_was_run": "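Duplicate measurements used two independent batches of recombinant SBP-tagged TDP-43, which was captured on streptavidin beads at 5, 50 or 500 nM. The beads were incubated with 500 nM of an in vitro-transcribed 260-nt 3′ UTR oligo pool for 1 h at 4 °C in 25 mM Tris-HCl, 150 mM KCl, 3 mM MgCl2, BSA and SUPERase IN. After washing, biotin elution, reverse transcription, PCR amplification and sequencing, binding was expressed as R: each oligo's normalized read abundance in the bound sample over its abundance in input.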", "values": [{"binder": "B1", "binding signal": "0.317 R (bound/input frequency ratio)"}, {"binder": "B2", "binding signal": "5.75 R (bound/input frequency ratio)"}, {"binder": "B3", "binding signal": "6.66 R (bound/input frequency ratio)"}, {"binder": "B4", "binding signal": "8.79 R (bound/input frequency ratio)"}, {"binder": "B5", "binding signal": "6.42 R (bound/input frequency ratio)"}, {"binder": "B6", "binding signal": "7.5 R (bound/input frequency ratio)"}, {"binder": "B7", "binding signal": "4.07 R (bound/input frequency ratio)"}, {"binder": "B8", "binding signal": "2.36 R (bound/input frequency ratio)"}, {"binder": "B9", "binding signal": "7.91 R (bound/input frequency ratio)"}, {"binder": "B10", "binding signal": "0.914 R (bound/input frequency ratio)"}, {"binder": "B11", "binding signal": "1.71 R (bound/input frequency ratio)"}, {"binder": "B12", "binding signal": "1.07 R (bound/input frequency ratio)"}, {"binder": "B13", "binding signal": "0.292 R (bound/input frequency ratio)"}]}]}
